Measurements reported in PubChem BioAssay (NCATS).
Values joined by “and” are separate entries in the source; they are usually repeats but may differ in a detail not shown here. Equal entries are not always repeated. Results filed as inconclusive are left out. Active and inactive are the calls of the source. Unless noted, calls follow the shape of the dose curve; as a rule, active = well fitted curve in the direction sought with a large enough effect; inconclusive = small, poorly fitted or top-dose-only effect, or another doubt; inactive = no such curve, though single readings can be large; an effect the other way counts as inactive or inconclusive.

Tests used:
[1] = Primary qHTS for Vero E6 cytotoxicity: counterscreen for inhibitors of SARS-S pseudo-typed particle cell entry (AID 1479150; calls by dose curve; as to activity change, negative = cytotoxicity: % is scaled to controls: 0 for no effect and ±100 for the full control effect); conditions: outcome: dose series up to 57.1 µM unless noted
[2] = Cell Viability - BJ (AID 421; calls by dose curve;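 also: potency is read from the fitted curve at half-maximal effect; cells exposed to compound for 40 hours at 37 °C before readout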); conditions: BJ fibroblast viability, qHTS
Summary of the method: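 Normal human BJ foreskin fibroblasts, 1500/well in complete medium, treated 40 hr at 37 °C. Cellular ATP by CellTiter-Glo luminescence; normalized to DMSO and 100 uM tamoxifen, AC50 from Hill fit.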

[3] = Cell Viability - HepG2 (AID 433; calls by dose curve;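 also: potency is read from the fitted curve at half-maximal effect; potency for ATP loss meaning cytotoxicity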); conditions: qHTS
Summary of the method: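 Cytotoxicity is scored as loss of intracellular ATP in HepG2 cells exposed to compounds for 40 h. Concentration-response curves, normalized to DMSO and 100 uM tamoxifen, give AC50 values.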

[4] = Cell Viability - N2a (AID 540); conditions: N2a mouse neuroblastoma cell viability; at 92.2 µM (top of the series);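 also: cells exposed to compound for 40 h at 37 °C; plate controls were DMSO alone for no effect and tamoxifen control for full effect; nearly all actives have a fitted effect of over 45% in size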
Summary of the method: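 Cytotoxicity was scored as loss of cellular ATP in N2a cells, a mouse neuroblastoma line. Compounds are applied in a qHTS concentration series for 40 hr at 37 °C.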

[5] = Cell Viability - NIH 3T3 (AID 541); conditions: NIH 3T3 cell viability, qHTS; activity change, negative = cytotoxicity: at 92.2 µM (top of the series);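 also: plate controls were DMSO alone for no effect and tamoxifen positive control for full effect; nearly all actives have a fitted effect of over 25% in size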
Summary of the method: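 Cells seeded at 1000/well, rested 5 hr at 37 °C, then dosed and incubated 40 hr at 37 °C. CellTiter-Glo added, 20 min room temperature, luminescence read. AC50 by Hill fit.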

[6] = Cell Viability - HUV-EC-C (AID 542); also: % is scaled to controls: 0 for no effect and ±100 for the full control effect; nearly all actives have a fitted effect of over 35% in size
Summary of the method: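 Cells were seeded at 1000 per well and incubated 5 hr at 37 °C before compound addition. After 40 hr at 37 °C, CellTiter-Glo reagent was added for 20 min and luminescence read. AC50 values came from Hill-equation modelling.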

[7] = Cell Viability - Renal Proximal Tubule (AID 545); conditions: renal proximal tubule cells viability; at 91.7 µM (top of the series), primary cells of rat origin unless noted;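 also: 0% = DMSO only and -100% = 100 µM tamoxifen; nearly all actives have a fitted effect of over 40% in size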
Summary of the method: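 Cytotoxicity is scored as a concentration-dependent drop in cellular ATP in primary rat renal proximal tubule cells exposed for 40 hr. AC50 derives from Hill modelling.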

[8] = Cellular Toxicity (caspase-3) HepG2 (AID 654);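 also: cells exposed to compound for 16 hours before reading; 0% = DMSO alone and 100% = caspase signal from 100 µM tamoxifen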
Summary of the method: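 Caspase 3/7 activation in HepG2 is measured as rising luminescence after a 16 hr treatment at 37 °C. Values are scaled between DMSO basal and 100 uM tamoxifen, and AC50 is fitted with the Hill equation.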

[9] = Cellular Toxicity (caspase-3) BJ (AID 658)
Summary of the method: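 qHTS, BJ fibroblasts, 1000 cells/well; 5 hr preincubation, 16 hr compound, 37 °C; Caspase-Glo 3/7 reagent, 1 hr RT; luminescence. DMSO = 0%, 10 uM staurosporine = 100%. Hill-equation AC50.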

[10] = Cellular Toxicity (caspase-3) MRC-5 (AID 659)
Summary of the method: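 MRC-5 fibroblasts, 1500/well; 16 h cpd, 37 °C; Caspase-Glo 3/7, 1 h RT; lumi read. Norm: DMSO = 0%, 10 uM staurosporine = 100%. Hill-fit AC50 from qHTS conc-response.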

[11] = Cellular Toxicity (caspase-3) Mesangial (AID 660);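 also: combined caspase 3 and 7 activity read by Caspase-Glo luminescence; cells exposed to compound for 16 h before the caspase read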
Summary of the method: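 Seed cells derived from normal human renal glomeruli, incubate 5 h, add compounds across concentrations and incubate 16 h at 37 °C. Caspase 3/7 activation is then quantified by luciferase light, with AC50 derived by Hill modeling.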

[12] = Cellular Toxicity (caspase-3) H-4-II-E (AID 663);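 also: cells exposed to compound for 16 hr before readout; 0% = DMSO basal and 100% = 100 µM tamoxifen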
Summary of the method: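 H-4-II-E rat hepatoma, 1500 cells/well, 5 hr settle at 37 °C; compound 16 hr, 37 °C, complete medium; Caspase-Glo 3/7, 20 min RT; luminescence. DMSO = 0%, 100 uM tamoxifen = 100%; Hill-equation AC50.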

[13] = Cellular Toxicity (caspase-3) N2a (AID 665); conditions: N2a cells, luminescence, normalized: DMSO 0%, 10 µM staurosporine 100%; at 92.2 µM (top of the series);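 also: compound exposure lasted 16 h at 37 °C before readout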
Summary of the method: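 Caspase-3/7 activation, measured as increased luminescence from aminoluciferin release, is quantified in mouse N2a cells exposed to compounds for 16 h. Values are normalized to DMSO and 10 uM staurosporine, with AC50 derived by Hill modelling.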

[14] = Cellular Toxicity (caspase-3) NIH 3T3 (AID 666);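 also: caspase signal read after 16 h compound exposure; 0% = DMSO basal and 100% = 100 µM tamoxifen stimulation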
Summary of the method: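 Cells were plated at 1000 per well and incubated 5 hr at 37°C, then compound was added for 16 hr. Caspase-Glo 3/7 reagent followed for 20 min at room temperature before luminescence was read.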

[15] = Cellular Toxicity (caspase-3) Renal Proximal Tubule (AID 667); conditions: renal proximal tubule cells; at 91.7 µM (top of the series), primary cells freshly taken from rat, solvent-only wells 0%, staurosporine 100% unless noted;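 also: cells exposed to compound for 16 hours at 37 °C before detection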
Summary of the method: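 In qHTS format, rat primary proximal tubule cells seeded at 1000 per well are exposed to compounds for 16 hours at 37 °C. An increase in Caspase-Glo 3/7 luminescence indicates caspase activation.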

[16] = qHTS assay for small molecule activators of the nuclear factor-kappa B (NF-kB) signaling pathway (AID 651749; active = well fitted activation curve with a large enough effect in the signal ratio; the % refers to the signal ratio; also: % of control where 0% means no effect); conditions: NF-kB-bla ME-180 cells, beta-lactamase FRET ratio, 16 h; activation: stronger effect = higher value
Summary of the method: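 In this qHTS format, compounds acting as activators increase NF-kB-driven beta-lactamase in ME-180 cells, measured as disrupted FRET after 16 hr exposure at 37C and 5% CO2.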

[17] = biological target: Tumor necrosis factor (Homo sapiens) (UniProt P01375); assay: qHTS assay to identify small molecules that stimulate Tumor Necrosis Factor-alpha (TNF-alpha) secretion (AID 651757; active = well fitted curve in the direction sought with a large enough effect in the signal ratio; the % refers to the signal ratio; also: 0% is about no effect)
Sequence of Tumor necrosis factor (Homo sapiens) (P01375 whole entry, looked up): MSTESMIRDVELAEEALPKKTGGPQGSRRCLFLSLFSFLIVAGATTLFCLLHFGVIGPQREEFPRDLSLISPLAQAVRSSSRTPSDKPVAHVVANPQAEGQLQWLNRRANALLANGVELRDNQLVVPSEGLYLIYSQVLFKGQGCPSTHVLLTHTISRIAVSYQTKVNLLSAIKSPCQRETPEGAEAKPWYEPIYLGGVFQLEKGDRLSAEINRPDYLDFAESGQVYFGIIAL
Summary of the method: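 Human monocytic THP-1 cells are plated, treated with compound and held at 37 C for 17 hrs. Labeled anti-TNF-alpha antibody mixture is then added; after 3 hr at room temperature, TR-FRET signal reports secreted TNF-alpha.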

[18] = qHTS assay for small molecule agonists of the antioxidant response element (ARE) signaling pathway measured by Nrf2-dependant transcriptional activity - cell viability counter screen (AID 720653; active = well fitted curve in the direction sought with a large enough effect in the repeat runs; an effect the other way counts as inactive or inconclusive; also: % is scaled to controls: 0 for no effect and ±100 for the full control effect); conditions: ARE-bla HepG2 viability, CellTiter-Glo ATP luminescence, 16 h; stronger effect = lower value
Summary of the method: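 ARE-bla HepG2 cells treated with compounds for 16 h at 37C; this counter screen measures viability as intracellular ATP by CellTiter-Glo luminescence after 30 min at room temperature.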

[19] = qHTS assay for cell viability of HEK293 cells (AID 743288); conditions: ATP luminescence (CellTiter-Glo), 18 h; max response: stronger effect = lower value; also: % is scaled to controls: 0 for no effect and ±100 for the full control effect; nearly all actives have a fitted effect of over 50% in size
Summary of the method: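 Quantitative high-throughput screen: compounds were pinned onto parental HEK293 cells (2,000 per well) after a minimum 5 h settling at 37 C, incubated 18 h at 37 C, and intracellular ATP measured by luciferase luminescence.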

[20] = qHTS assay for cell viability of the p53RE-bla HCT-116 cell line (AID 743292); also: % is scaled to controls: 0 for no effect and ±100 for the full control effect; nearly all actives have a fitted effect of over 55% in size
Summary of the method: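 Compound-exposed HCT-116 (p53RE-bla) cells, 4,000 per well, were kept 16 h at 37 C following a 5 h preincubation. Cell number was estimated from total ATP by CellTiter-Glo luminescence read after 30 min at room temperature.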

CCCN1C[C@@H](NS(=O)(=O)N(CC)CC)C[C@@H]2Cc3c(O)cccc3C[C@H]21
inactive: Potency [1]

CCC1OC(=O)C(C)C(OC2CC(C)(OC)C(O)C(C)O2)C(C)C(OC2OC(C)CC(N(C)C)C2O)C(C)(O)CC(C)C2NC(COCCOC)OC(C2C)C1(C)O (stereo not drawn)
inactive: Potency [1]

CCCCC(=O)O[C@H]1CC[C@H]2[C@@H]3CCc4cc(O)ccc4[C@H]3CC[C@]12C
inactive: Potency [1]

O=C(OC[C@H]1O[C@@H](OC(=O)c2cc(O)c(O)c(OC(=O)c3cc(O)c(O)c(O)c3)c2)[C@H](OC(=O)c2cc(O)c(O)c(OC(=O)c3cc(O)c(O)c(O)c3)c2)[C@@H](OC(=O)c2cc(O)c(O)c(OC(=O)c3cc(O)c(O)c(O)c3)c2)[C@@H]1OC(=O)c1cc(O)c(O)c(OC(=O)c2cc(O)c(O)c(O)c2)c1)c1cc(O)c(O)c(OC(=O)c2cc(O)c(O)c(O)c2)c1
inactive: Potency [1]

Cc1[nH]c(/C=C2\C(=O)Nc3ccc(F)cc32)c(C)c1C(=O)NCCN1CCCC1
inactive: Potency [1]

Clc1ccc(CCCOCCCN2CCCCC2)cc1
inactive: Potency [1]

CCCCCCCC(=O)CC[C@@H]1[C@@H](C/C=C\CCCC(=O)OC(C)C)[C@@H](O)C[C@H]1O
inactive: Potency [1]

NC(=O)c1cccc2cn(-c3ccc(C4CCCNC4)cc3)nc12 (stereo not drawn)
inactive: Potency [1]

O=C(O)c1ccc2nc(-c3cc(Cl)cc(Cl)c3)oc2c1
inactive: Potency [1]

O=S1OCC2C(CO1)C1(Cl)C(Cl)=C(Cl)C2(Cl)C1(Cl)Cl (stereo not drawn)
inactive: Potency [2] > 92 µM | Potency [3] > 92 µM | activity change, negative = cytotoxicity [5] -20.5% | Potency [6] | activity change, negative = cytotoxicity [7] -22.1% [at 91.7 µM] | outcome [8] | outcome [9] | outcome [10] | outcome [11] | outcome [12] | caspase-3 activation [13] 12.4% | outcome [14] | caspase-3 activation [15] 8.37% [at 91.7 µM] | activation [16] 1.74% | outcome [17] | max response [18] 13.3% | max response [19] -13.5% | Potency [20]
active: activity change, negative = cytotoxicity [4] -80.3%

COC(=O)NC(=S)Nc1ccccc1NC(=S)NC(=O)OC
inactive: Potency [2] > 92 µM | Potency [3] > 92 µM | activity change, negative = cytotoxicity [4] -2.43% | activity change, negative = cytotoxicity [5] -30% | Potency [6] | activity change, negative = cytotoxicity [7] -14.2% | outcome [8] | outcome [9] | outcome [10] | outcome [11] | outcome [12] | caspase-3 activation [13] 0.433% | outcome [14] | caspase-3 activation [15] -3.02% | activation [16] 0.272% and -1.52% | outcome [17] | max response [18] -1.18% and 2.94% | max response [19] 1.27% and -9.9% | Potency [20]

C/C=C/c1ccc2c(c1)OCO2
inactive: Potency [2] > 92 µM | Potency [3] > 92 µM | activity change, negative = cytotoxicity [4] -2.31% | activity change, negative = cytotoxicity [5] -3.37% | Potency [6] | activity change, negative = cytotoxicity [7] -9.95% [at 91.7 µM] | outcome [8] | outcome [9] | outcome [10] | outcome [11] | outcome [12] | caspase-3 activation [13] 0.0142% | outcome [14] | caspase-3 activation [15] -4.01% [at 91.7 µM] | activation [16] -1.42% | outcome [17] | max response [18] -6.6% | max response [19] -1.69% | Potency [20]

ClC1=C(Cl)C2(Cl)C3C4CC(C5OC45)C3C1(Cl)C2(Cl)Cl (stereo not drawn)
inactive: Potency [2] > 92 µM | Potency [3] > 92 µM | activity change, negative = cytotoxicity [5] -20.8% | Potency [6] | activity change, negative = cytotoxicity [7] -5.71% [at 91.7 µM] | outcome [8] | outcome [9] | outcome [10] | outcome [11] | outcome [12] | caspase-3 activation [13] -1.24% | outcome [14] | caspase-3 activation [15] -4.43% [at 91.7 µM] | activation [16] -0.275% | outcome [17] | max response [18] -3.29% | max response [19] -18.3% | Potency [20]

ClC(Cl)=C(c1ccc(Cl)cc1)c1ccc(Cl)cc1
inactive: Potency [2] > 92 µM | Potency [3] > 92 µM | activity change, negative = cytotoxicity [4] -14.6% | activity change, negative = cytotoxicity [5] 7.39% and -2.45% | Potency [6] | activity change, negative = cytotoxicity [7] -4.32% [at 91.7 µM] and -7.69% [at 91.7 µM] | outcome [8] | outcome [9] | outcome [10] | outcome [11] | outcome [12] | caspase-3 activation [13] 2.33% and 2.48% | outcome [14] | caspase-3 activation [15] -10.4% [at 91.7 µM] and -6.37% [at 91.7 µM] | activation [16] 0.128% and -1.11% and 0.0255% | outcome [17] | max response [18] 6.47% and -9.67% and -6.97% | max response [19] -14.7% and -6.72% and -17.4% | Potency [20]
